In ChEMBL document CHEMBL4513216, “Probing the Open Global Health Chemical Diversity Library for Multistage-Active Starting Points for Next-Generation Antimalarials” (ACS Infect Dis, 2020) one finds INHIBITION data, which are given here for 69 compounds.

Molecules are shown by their SMILES. In all, about 69,000 compounds went through this assay and about 8,600 (12%) showed an effect of 50% or more. The entries come from a sample that favours strong results as a whole.

The assay relates to Plasmodium berghei. Description: Screen against P. berghei liver stage (PbLuc), transformed with Luciferase, at 10uM. In kind it is functional, HepG2. The conditions noted are these: tested at 10 uM.
For `COc1ccc(OCCNc2cccc(C(=O)N3CCOCC3)c2)cc1`, the INHIBITION was determined as -12.5%.

With `COCC(=O)N1C[C@H](N(C)Cc2cncnc2)[C@H]2OCCC[C@H]21`, the INHIBITION is on record as 64.7%.

For `O=C(NCC(F)(F)F)C1=NOC2(CCCNC2)C1` (centres undefined), the INHIBITION was 52.9%.

Consider `CCCn1nc2c(cc1=O)CN(Cc1nc(C)c3ccccc3n1)CC2`, for which the INHIBITION is 34.6%.

For the compound `COc1ncccc1CNC1CCc2c(ccc(=O)n2CC2CC2)C1` (centres undefined), the INHIBITION is reported as 55.7%.

In the case of `c1nc(N2CCCC2Cn2cncn2)c2ccsc2n1` (centres undefined), the INHIBITION is recorded as 33%.

Consider `Cc1nc(C(=O)N(C)CC(=O)N(C)C)nn1-c1ccccc1C(C)C`, for which the INHIBITION amounted to -15.5%.

As to `CCc1nc(C)c(C(=O)NCCNC(=O)Cc2cccc(F)c2)s1`, the INHIBITION was found to be -27.9%.

In the case of `Cc1cnn(CC2CCCCN2C(=O)c2ccc3nncn3c2)c1` (centres undefined), the INHIBITION was 35.9%.

On to `Cc1nc(CC(=O)N2CCCC2c2nc(-c3ccccc3)no2)cs1` (centres undefined), for which the INHIBITION is on record as 38.2%.

On to `COc1ccc(N2CCNC(C(N)=O)C2)cc1` (centres undefined), for which the INHIBITION is recorded as 7.19%.

With `CCCc1nnc(NC(=O)NC(CCO)c2cccs2)s1` (centres undefined), the INHIBITION came to -26.8%.

`Cc1nn(-c2ccccc2)c(C)c1-c1ccnc(N2CCC(O)CC2)n1`: the INHIBITION is listed as 20.2%.

Regarding `Cc1cnc(NC(=O)N2CCCCCC2)s1`, the INHIBITION amounted to -9.54%.

For `COc1ccnc(CN2CCC=C(C(C)NC(C)=O)C2)c1OC` (centres undefined), the INHIBITION amounted to 36.2%.

On to `CC(C)(O)CN1CCN(C(=O)COCC2CC2)CC1`, for which the INHIBITION came out at -38.8%.

For `CCC(=O)N1CCN(C(=O)Nc2ccc(Cl)cc2)[C@H]2CS(=O)(=O)C[C@H]21`, the INHIBITION is reported as 61%.

Take `Cc1ccsc1C(CNC(=O)c1cc(=O)c2ccccc2[nH]1)N(C)C` (centres undefined): the INHIBITION was -38.6%.

Turning to `Cc1cc(C)n(CC(C)NCc2nncn2C2CCCCC2)n1` (centres undefined), the INHIBITION was -47.9%.

For `CC1(C)[C@@H]2CC=C(CN3CCCn4nc(C(=O)O)cc4C3)[C@H]1C2`, the INHIBITION was found to be 65.6%.

Regarding `Cc1noc(CN(Cc2ccco2)Cc2cccc3c2OCO3)n1`, the INHIBITION is reported as 30.3%.

On to `CN(C)c1nc2c(c(=O)[nH]1)CCN(C(=O)c1c[nH]c(=O)c(Cl)c1)C2`, for which the INHIBITION is on record as 51.1%.

Turning to `CCOCC1CN(C(=O)COc2ccccc2)Cc2cn(C)nc21` (centres undefined), the INHIBITION is listed as 5.96%.

Consider `Cc1nc2cc(C(=O)N3C[C@@H](C(=O)O)[C@H](C4CC4)C3)ccc2[nH]1`, for which the INHIBITION amounted to 29.8%.

`CN(C)CC(=O)N1C[C@@H]2CC[C@H](Oc3ccccc3Cl)[C@@H]2C1`: the INHIBITION is given as 37.5%.

Turning to `CCNc1ncc(C(=O)NC(c2ccccc2)c2ccco2)cn1` (centres undefined), the INHIBITION turned out to be 33.4%.

As to `O=C(Nc1nccs1)NC1CCN(Cc2ccccn2)CC1`, the INHIBITION is 17.4%.

On to `NC(=O)C1CCN(CCc2ccc(NC(=O)C3CC3)cc2)CC1`, for which the INHIBITION is reported as 45.05%.

Regarding `Cc1nn(-c2ccccc2Cl)c(C)c1CCC(=O)O`, the INHIBITION is 15.4%.

Regarding `Cc1nn(C)c2ncnc(N(C)CC3CCN(CC(C)C)C3)c12` (centres undefined), the INHIBITION came to 36.3%.

Take `COCCN1CCCc2sc(C(=O)N3CCCN(C)CC3)nc21`: the INHIBITION was 5.36%.

`CO[C@@H]1CC[C@H]2[C@H]1OCCN2C(=O)COc1ccc(F)cc1`: the INHIBITION turned out to be 29.6%.

With `Cn1ccc(C(=O)N2CCCCC23CC(=O)N(Cc2ccccc2)C3)n1` (centres undefined), the INHIBITION was -52.9%.

As for `NS(=O)(=O)CCCC(=O)N1CCC2(CC1)c1ccccc1CC2O` (centres undefined), the INHIBITION was -38.8%.

`CC(C)COC(=O)N1CC(=O)N(Cc2ccco2)CC(O)C1` (centres undefined): the INHIBITION was 47.2%.

With `Cc1cc(C(=O)NS(=O)(=O)Cc2ccon2)c(C)n1C(C)C`, the INHIBITION was found to be 56.1%.

Take `CC(C)Cc1cc(NC(=O)c2ccccc2)n(C)n1`: the INHIBITION turned out to be 10%.

In the case of `NC1CCC(n2cc(C(=O)NC3CCc4ccccc4C3)nn2)CC1` (centres undefined), the INHIBITION is 25.5%.

Take `CCn1cc(CN2CCCN(C(=O)c3c(C)oc(C)c3C)CC2)cn1`: the INHIBITION was 15.6%.

Turning to `N#Cc1cc(F)ccc1CN1CCCCC1Cn1cccn1` (centres undefined), the INHIBITION was 5.03%.

`CCc1cc(NCC(N)=O)nc(N2CCCCC2)n1`: the INHIBITION amounted to 32%.

Turning to `N#Cc1c(Cl)nsc1NCC1(c2ccccc2)CCC1`, the INHIBITION is given as 84%.

Consider `FC(F)(F)c1cccc(OC2CCN(Cc3ccccn3)CC2)c1`, for which the INHIBITION is listed as 40.7%.

As for `O=c1cc(-c2ccc(F)cc2)nc2n1CCCCC2`, the INHIBITION was found to be 7.25%.

In the case of `COc1cc2c(cc1CNCc1cccnc1-n1cccn1)OC(C)C2` (centres undefined), the INHIBITION came out at 68.9%.

`COc1ccc2cccc(CC(=O)NCCCc3n[nH]c(C)n3)c2c1`: the INHIBITION is -6.97%.

As for `O=C(c1ccc2nncn2c1)N1CCCCC1Cn1cccn1` (centres undefined), the INHIBITION stood at 54.4%.

As to `O=C(CN1CCCC1CC(=O)c1ccccc1)NCc1ccccn1` (centres undefined), the INHIBITION worked out at 1.93%.

On to `CCCN1CCC2(C1)c1ccccc1S(=O)(=O)N2Cc1ccc(F)cc1` (centres undefined), for which the INHIBITION is listed as 23.3%.

For `CS(=O)(=O)NC[C@@H]1OC[C@H]2CN(Cc3ccsc3)CC[C@H]21`, the INHIBITION came to -4.32%.

Turning to `Cc1ncc(C(=O)NCCNc2ncnc3sccc23)s1`, the INHIBITION turned out to be 77.1%.

As for `Cc1cc(-c2cc(S(=O)(=O)N3C[C@H](C4CC4)[C@@H](N)C3)c(C)s2)[nH]n1`, the INHIBITION was 25.5%.

With `CCC(CO)NCc1ccc(-c2ccc(Br)cc2)o1` (centres undefined), the INHIBITION is listed as -11.6%.

As to `Cc1nc(CN2C(=O)COC3(CCN(Cc4ccco4)CC3)C2C)cs1` (centres undefined), the INHIBITION is recorded as -4.86%.

Take `O=C1NC(c2ccccc2)=N[C@@]12CC[C@@H]1CN(CC3CC3)C[C@@H]12`: the INHIBITION was 44.2%.

In the case of `Cc1ccccc1C(=O)Nc1ccc(OC2CCN(C)CC2)cc1`, the INHIBITION was determined as 10.7%.

Regarding `Cc1noc(CN(C)C(=O)c2n[nH]c(N)c2-c2ccccc2)n1`, the INHIBITION was 1.98%.

As for `Cc1cc(C(=O)N2CC[C@H](N3CCN(C)CC3)[C@H](CCCO)C2)n(C)n1`, the INHIBITION was -27.5%.

For `CC(O)CN1CCN(C(=O)c2ccc3c(c2)COC3)CC1` (centres undefined), the INHIBITION is on record as 60.5%.

For `CCc1nc(NC2CC(=O)N(CC3CCCCC3)C2)ncc1C` (centres undefined), the INHIBITION worked out at 2.97%.

Regarding `O=C(Nc1cccc(CNCc2ccccn2)c1)C1CCCC1`, the INHIBITION is on record as -0.65%.

As for `c1cc2c(cc1CN1CCN(Cc3noc(C4CC4)n3)CC1)OCO2`, the INHIBITION is on record as -28%.

Regarding `CCNC(=O)c1ccnc(NCC2COc3cc(OC)ccc3C2)c1` (centres undefined), the INHIBITION amounted to 51.6%.

Take `COc1ncc(CN2CC[C@@](C)(O)[C@H](Oc3cccc(F)c3)C2)cn1`: the INHIBITION came to 37.9%.

For the compound `Cc1ccsc1-c1nc(CN(C)Cc2noc(C(C)C)n2)c(C)o1`, the INHIBITION is given as 30%.

As for `CCC(C)CNC(=O)[C@@H]1CCCN1c1nccc(Nc2ccccc2)n1` (some centres undefined), the INHIBITION is given as 13.5%.

On to `Cc1csc(N2CCN(Cc3ccccn3)CC2)n1`, for which the INHIBITION is 34.2%.

For the compound `Cn1cccc1C(=O)N1CCC2(CCCN(CC3CC3)C2=O)C1` (centres undefined), the INHIBITION is given as 9.63%.

For `CNC(=O)CC1COCCN1C(=O)C1(c2ccc(Cl)cc2)CCC1` (centres undefined), the INHIBITION was found to be 52.1%.
